Rows were chosen to be rich in hits. Some 12% of all compounds tested hit in one or more screens of this group.
HP1b chromo inh: blocks HP1-beta chromodomain binding to methylated histone tails | Potency, µM (highest dose often 114 µM), for inactives: at the top dose activity change, negative = inhibition, most hits filed as inhibitors | 0.56% of 390,000 active | AlphaScreen HP1-beta / biotin-H3K9me3 peptide binding; also: nearly all actives have a fitted effect of over 70% in size
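HP1-beta protein (50 nM final) preincubated 30 min at room temperature with biotinylated H3(1-18)K9me3 peptide (50 nM) in PBS pH 7.4, 0.01% Tween-20, then compound added for 30 min. AlphaScreen streptavidin donor/nickel chelate acceptor beads (10 ug/mL final), 30 min dark, luminescence read.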
BAZ2B block: blocks human BAZ2B; Q9UIF8; AlphaScreen BAZ2B-H3K14Ac peptide displacement; Potency, µM (doses to about 114 µM), for inactives: at the top dose activity change, negative = inhibition, hits mostly inhibitors; 4.4% of 360,000 active; AID 504333; also: % is scaled to controls: 0 for no effect and ±100 for the full control effect; nearly all actives have a fitted effect of over 60% in size
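Inhibition is scored as reduced AlphaScreen emission. The BAZ2B/b-H3(5-23)K14Ac complex (50 nM each) in PBS pH 7.4, 0.01% Tween-20 meets compound (up to 110 uM) for 30 min at RT before bead addition.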
PLK1 PBD inh: blocks phosphopeptide binding to human PLK1 polo-box domain; Plk1 PBD binding of FITC phosphopeptide, fluorescence polarization; 2.8% of 360,000 active; AID 720504; Potency, µM, inactives show max response, negative = inhibition, usual class: inhibitors; P53350; also: series mostly up to about 57 µM; % is scaled to controls: 0 for no effect and ±100 for the full control effect; nearly all actives have a fitted effect of over 65% in size
Sfp PPTase inh: blocks B. subtilis Sfp PPTase activity. AID 1490. Potency, µM, for the others: largest response in the series, negative = inhibition, most hits filed as inhibitors. Q9F4F7. Biochemical Sfp PPTase activity, qHTS. 3.5% of 310,000 active;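 also: the enzyme is Sfp with the accession as filed and its product quenches rhodamine fluorescence; 0% = enzyme reaction without inhibitor and -100% = no enzyme wells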
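Sfp 15 nM + cpd, 15 min RT; start w/ rhodamine-CoA 5 uM, BHQ-2-YbbR 12.5 uM (final); 50 mM Hepes pH 7.6, 10 mM MgCl2, 0.01% NP-40, 0.01% BSA; read 525/598 nm at 0 and 30 min.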
JMJD2A Tudor: inhibitors of human JMJD2A Tudor domain. O75164. AlphaScreen JMJD2A-Tudor / H3K4me3 peptide binding. Potency, µM (highest dose often 114 µM), without a hit: at the highest dose activity change, negative = inhibition, hits mostly inhibitors. 4.4% of 390,000 active. AID 504339; also: % is scaled to controls: 0 for no effect and ±100 for the full control effect; nearly all actives have a fitted effect of over 50% in size
G9a block: G9a (human) methyltransferase inhibition; Q96KQ7; G9a H3K9 monomethylation, AlphaScreen, 2 h; Potency, µM (top dose mostly 102 µM), without a hit: top-dose activity, negative = inhibition, most hits filed as inhibitors; 8.8% of 350,000 active; also: % is scaled to controls: 0 for no effect and ±100 for the full control effect; nearly all actives have a fitted effect of over 75% in size
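Step 1: enzyme (final 20 nM) with compound, 15 min RT. Step 2: substrate peptide 500 nM and SAM 20 uM, 2 h RT. Step 3: anti-H3K9me1 antibody and AlphaScreen beads, 10 min, then plate read.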
* = called active by the depositor; ? = inconclusive; . = no result shown; [ ] = dose if it differs, or a comment. Calls follow the shape of the dose curve; as a rule, active = well fitted curve in the direction sought with a large enough effect; inconclusive = small, poorly fitted or top-dose-only effect, or another doubt; inactive = no such curve, though single readings can be large; an effect the other way counts as inactive or inconclusive. Potency is read from the fitted curve at half-maximal effect.

SMILES	HP1b chromo inh	BAZ2B block	PLK1 PBD inh	Sfp PPTase inh	JMJD2A Tudor	G9a block
COc1ccc(NC(=O)c2c(NCc3cccs3)sc3c2CCCC3)cc1	-4%	-36%	.	.	?	14µM*
CCOc1ccc(CNC(=O)C(CC)n2nc(C)n3c(cc4occc43)c2=O)cc1OC (stereo unspecified)	31%	-6%	5%	11%	-7%	50µM*
Cc1cc(C)cc(NC(=O)C2CCN(c3cc(C)nc4c(-c5ccc(Cl)cc5)c(C)nn34)CC2)c1	18%	-5%	.	.	-9%	-2%[59 µM]
O=C(NCC1CCCO1)c1ccccc1NS(=O)(=O)c1cc([N+](=O)[O-])ccc1Cl (stereo unspecified)	34%	.	2%	.	-18%	.
O=C(O)c1ccccc1C(=O)c1ccc2c(c1)N(Cc1ccc(Cl)c(Cl)c1)C(=O)CO2	33%	-34%	-10%	8%	-22%	-33%
O=C(COC(=O)Cc1c(Cl)cccc1Cl)NCC1CCCO1 (stereo unspecified)	18%	-2%	-6%	18%	-11%	-1%
Cc1ccc(Nc2cc(C)c3c(O)cccc3n2)cc1C	-21%	45µM*	-1%	50µM*	?	.
CCc1ccc(CN(Cc2cn[nH]c2-c2ccc(OC)cc2)C(=O)Nc2ccc(C)c(F)c2)cc1	67%	14%	.	.	6%	-35%[59 µM]
CC(=O)N1c2ccc(S(=O)(=O)NCCC(=O)Nc3ccc(C)cc3Br)cc2CC1C (stereo unspecified)	36%	-14%	.	.	3%	-3%[59 µM]
C#CCOCCOCCOCCNc1nc(N2CCN(C(=O)Cn3cc(CCCCN)nn3)CC2)nc(N2CCN(C(=O)Cn3cc(CCCCN)nn3)CC2)n1	19%	-32%	-10%	2%	-27%	?
CC(=O)c1ccc(Nc2cc(C)nc3nc(C)nn23)cc1	40%	6%	-5%	-2%	-4%	79µM*
Cc1csc(C(C#N)C(=O)c2ccncc2)n1 (stereo unspecified)	14%	-38%	-11%	-10%	-17%	50µM*
Cc1cc(C)n2cc(CSCC(=O)O)nc2n1	18%	?	2%	-30%	-10%	45µM*
COc1ccc(NS(=O)(=O)c2ccc(NC(=S)NCC3CCCO3)cc2)cc1 (stereo unspecified)	7%	7%	-20%	-26%	-21%	-2%
CCOC(=O)N1CCN(C(=O)c2ccc(CS(=O)(=O)c3ccccc3OC)o2)CC1	33%	7%	-7%	79µM*	0%	22%[59 µM]
COc1ccc(C(=O)Nc2ccc3nc4c(c(Nc5ccc(OC)c(OC)c5)c3c2)CCCC4)c(OC)c1	-20%	?	.	.	?	-20%[59 µM]
COCCN(C(=O)c1cc2c(s1)CCC2)c1c(N)n(CC(C)C)c(=O)[nH]c1=O	20%	56µM*	-26%	.	?	-45%[12.7 µM]
CCn1c(SCC(=O)NCc2ccc3c(c2)OCO3)nnc1-c1ccncc1	30%	-12%	4%	7%	-12%	-50%
O=C1C2C3CCCC3=C3CCCC3C2C(=O)N1c1ccccc1 (stereo unspecified)	20%	-6%	-13%	-22%	15%	20µM*
O=C(c1cccc(-n2cccc2)c1)N1CCN(S(=O)(=O)c2ccccc2Br)CC1	-6%	-33%	-1%	.	-21%	45µM*
Cc1ccc(OCC(=O)N2CCN(C(=O)c3ccc([N+](=O)[O-])cc3)CC2)cc1	14%	-7%	-9%	?	-7%	50µM*
Cc1ccc(-n2c(=O)c3oc4ccccc4c3n(CC(=O)Nc3ccccc3)c2=O)cc1C	25%	-11%	.	.	-11%	-2%[59 µM]
Cc1ccc(C)c(CS(=O)(=O)c2cn(CC(=O)N(C(C)C)C(C)C)c3ccccc23)c1	43%	4%	.	.	12%	-6%[59 µM]
CC(=O)Nc1ccc(NC(=S)Nc2ccc(F)cc2)cc1	17%	-13%	-10%	0%	-11%	2%
COC(=O)N1CC=CC1(C)C(=O)NCC1CC1 (stereo unspecified)	.	.	.	34%	.	.
SMILES	HP1b chromo inh	BAZ2B block	PLK1 PBD inh	Sfp PPTase inh	JMJD2A Tudor	G9a block
COc1cc(/C=C2/C(=N)N3N=C(C)SC3=NC2=O)ccc1OS(=O)(=O)c1ccc(C)cc1	11%	-2%	21µM*	-1%	-8%	18%
CN(C)c1ccc(CNc2ncnc3sccc23)cc1	3%	-36%	-16%	-6%	-35%	13µM*
CC(C)[C@@H]1Cc2[nH]c(=S)[nH]c(=O)c2[C@H](CCc2ccccc2)O1	.	.	-7%	.	.	.
O=C(N/N=C/c1cccc2cccnc12)c1ccccc1O	39%	7.1µM*	2%	16%	7.9µM*	41%
N#Cc1ccc(OCC(=O)OCC(=O)Nc2ccc(N3CCOCC3)cc2)cc1	4%	12%	-10%	.	-20%	?
O=C(Cc1cccs1)NC1CC(=O)N(c2ccc(F)cc2)C1 (stereo unspecified)	17%	-2%	.	.	-6%	-3%[59 µM]
COc1ccc(C)cc1NCc1ccc(OC)c(C)c1OC	?	22µM*	-4%	-29%	20µM*	8.9µM*
COc1ccc(C2NC(=O)NC(O)(C(F)(F)F)C2C(=O)c2ccccc2)cc1OC (stereo unspecified)	29%	2%	-1%	33%	-20%	7%
COc1ccccc1-c1nc(C#N)c(N2CCCCCC2)o1	-43%	?	-2%	?	?	45µM*
COCCn1c(=O)c(-c2ccc(Cl)cc2)nc2cnc(Nc3ccccc3)nc21	.	.	.	22%	.	-4%[0.501 µM]
CCc1ccc(C(=O)CN2C(=O)NC3(CCc4ccccc43)C2=O)cc1 (stereo unspecified)	28%	8%	-12%	.	-11%	14%[59 µM]
O=[N+]([O-])c1ccc(N/N=C/c2cccc(O)c2O)cc1	-10%	?	27µM*	-6%	?	-10%[0.501 µM]
CCOc1ccc(NC(=S)N/N=C(\C)Cc2ccc(OC)cc2)cc1	-24%	?	?	9%	7.1µM*	?
CCn1c(O)c(C=NCc2ccccc2)sc1=S	6%	?	-1%	-14%	?	.
CC(=O)Nc1ccc(SC(Sc2ccc(NC(C)=O)cc2)c2ccccc2)cc1	26%	.	17µM*	.	-16%	.
CCN1C(=O)[C@H]2[C@H]3CN=C(SCc4ccc(C#N)cc4)N3[C@@](Cc3ccccc3)(C(=O)OC)[C@H]2C1=O	34%	.	-12%	.	-36%	.
Cc1cccc(CNC(=O)CCCN2C(=O)COc3ccc(C)cc32)c1	-3%	-1%	.	.	-19%	10%[59 µM]
Cc1ccccc1NC(=O)CC1SC(=NC2CCCCC2)NC1=O (stereo unspecified)	53%	10%	-5%	-14%	-9%	-27%[59 µM]
CN1CCN(C(=O)c2cn(C)c3ccc(S(=O)(=O)N(C)C4CCCCC4)cc3c2=O)CC1	20%	-28%	-35%	14%	-27%	56µM*
CCCCn1c(O)c(/C=C/C=C/C=Nc2ccccc2)sc1=S	3.2µM*	6.3µM*	?	-34%	?	2.8µM*
COc1ccc(NS(=O)(=O)c2cc(C(=O)N3CCN(C/C=C/c4ccccc4)CC3)ccc2C)cc1	-10%	50µM*	-8%	.	?	14µM*

High-throughput results (PubChem)
